Holding throughout (assay): NCI-60 one-dose screen, 48 h (100 = growth as untreated, 0 = no growth, -100 = all killed)
The test system of one test is HT29 colon. The conditions noted are these: 10 µM.
The subject of another test is SNB-75 CNS. The conditions noted are these: 10 µM.
The subject of another test is SNB-19 CNS. The conditions noted are these: 10 µM.
In a further test the test system is U251 CNS. The conditions noted are these: 10 µM.
The next test has as its system PC-3 prostate. The conditions noted are these: 10 µM.
A further test has as its system SK-MEL-5 melanoma. The conditions noted are these: 10 µM.
Another test has as its system UACC-62 melanoma. The conditions noted are these: 10 µM unless noted.
The next test relates to LOX IMVI melanoma. The conditions noted are these: 10 µM.
The subject of the next test is SK-MEL-28 melanoma. The conditions noted are these: 10 µM.

This note sets out measurements from PubChem BioAssay (NCI).

Each structure is given as a SMILES string. The panel holds about 83,000 compounds, 20% with a hit somewhere; the sample as a whole holds those more often.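 Growth was measured after 48 h exposure to one concentration of compound in 96-well plates. Values under 10 count as active.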 Unmarked numbers belong to inactive results. Activity calls are given as the source filed them.

Regarding `CC1NC(=O)NC1CCCCCC(=O)O` (configuration not stated), the growth with HT29 colon was 102%; with SNB-75 CNS it was 94%; in the test on SNB-19 CNS, 99.8%; in the test with U251 CNS, 94.5%; with PC-3 prostate, 86.4%; with SK-MEL-5 melanoma, 102%. Further, the results for the growth in the test on UACC-62 melanoma, with LOX IMVI melanoma and in the test on SK-MEL-28 melanoma were 96.7%, 93.3% and 115%, respectively.

On to `C/C=C/CC(C)C(O)C1C(=O)NC(CC)C(=O)N(C)CC(=O)N(C)C(CC(C)C)C(=O)NC(C(C)C)C(=O)N(C)C(CC(C)C)C(=O)NC(C)C(=O)NC(C)C(=O)N(C)C(CC(C)C)C(=O)N(C)C(CC(C)C)C(=O)N(C)C(C(C)C)C(=O)N1C` (configuration not stated), for which the growth is -37.2% (active) with HT29 colon; 41.7% in the test on SNB-19 CNS; 29.7% in the test on U251 CNS; 11.7% with PC-3 prostate; 2.67% (active) in the test with SK-MEL-5 melanoma; 2.53% (active) in the test on UACC-62 melanoma. Also, the growth is 0.362% (active) in the test with LOX IMVI melanoma and -36.4% (active) in the test with SK-MEL-28 melanoma.

`O=[N+]([O-])c1ccc(/C=C/C=C/c2ccccc2)c(Cl)c1`: the growth in the test on HT29 colon was 90.3%; in the test on SNB-75 CNS it was 94.2%; in the test on SNB-19 CNS, 99.7%; in the test on U251 CNS, 92%; with PC-3 prostate it was 94.1%; in the test with SK-MEL-5 melanoma it was 101%. The growth with UACC-62 melanoma was 96.6%; with LOX IMVI melanoma it was 98%; in the test with SK-MEL-28 melanoma, 106%.

For `O=C(N/N=C/c1ccccc1O)Nc1nn[nH]n1`, the growth in the test on HT29 colon was 104%; in the test with SNB-75 CNS, 85.7%; in the test with SNB-19 CNS it was 97.4%; with U251 CNS it was 104%; with PC-3 prostate it was 95.6%; with SK-MEL-5 melanoma, 99.3%. Further, the growth with SK-MEL-28 melanoma was 111%.

As to `Cc1cc(N)c(S(=O)(=O)O)c(N)c1`, the growth is 111% in the test with HT29 colon; 98.8% in the test with SNB-75 CNS; 90.7% in the test on SNB-19 CNS; 98.7% in the test with U251 CNS; 104% in the test with SK-MEL-5 melanoma; 92.4% in the test on UACC-62 melanoma. Moreover, the results for the growth in the test on LOX IMVI melanoma and with SK-MEL-28 melanoma were 94% and 104%, respectively.

`CCOc1ccc(I)cc1`: the growth in the test on HT29 colon was 106%; in the test on SNB-75 CNS, 91.4%; in the test with SNB-19 CNS it was 104%; with U251 CNS it was 103%; in the test with PC-3 prostate it was 88.4%; in the test on SK-MEL-5 melanoma it was 118%. Moreover, the figures for the growth in the test on UACC-62 melanoma, with LOX IMVI melanoma and in the test with SK-MEL-28 melanoma were 95.2%, 100% and 107%, respectively.

For the molecule `N#Cc1ccc(NC(=O)Nc2cccc(C#N)c2)cc1`, the growth in the test on HT29 colon was 97.3%; with SNB-75 CNS, 97.8%; in the test with SNB-19 CNS, 103%; in the test on U251 CNS it was 91.8%; with PC-3 prostate, 57.3%; in the test on UACC-62 melanoma it was 93.7%. Besides, the growth in the test with LOX IMVI melanoma was 91.6%; in the test with SK-MEL-28 melanoma it was 108%.

Take `O=C(/C=C\c1ccc(O)cc1)c1ccccc1`: the growth is 86.8% in the test on HT29 colon; 81.4% in the test on SNB-75 CNS; 104% in the test with SNB-19 CNS; 80.7% with U251 CNS; 90.6% in the test with PC-3 prostate; 97.3% in the test on SK-MEL-5 melanoma. Also, the growth is 94.8% in the test with UACC-62 melanoma, 94.4% in the test with LOX IMVI melanoma and 103% in the test on SK-MEL-28 melanoma.

With `OCC(O)C(O)C(O)C(O)/C=N/O` (configuration not stated), the growth in the test on HT29 colon is 103%; in the test on SNB-75 CNS, 96.1%; in the test on SNB-19 CNS, 98.3%; in the test on U251 CNS, 91%; in the test with PC-3 prostate it was 73.2%; with SK-MEL-5 melanoma, 101%. Further, the growth with UACC-62 melanoma was 93.3%; in the test with SK-MEL-28 melanoma, 114%.

In the case of `CC1(c2ccccc2)NC(=O)NC1=O` (configuration not stated), the growth is 110% in the test with HT29 colon; 103% with SNB-19 CNS; 113% in the test with U251 CNS; 98.6% in the test with PC-3 prostate; 108% in the test with SK-MEL-5 melanoma; 100% with UACC-62 melanoma. The growth in the test on LOX IMVI melanoma was 109%; in the test on SK-MEL-28 melanoma, 113%.

`O=C(Nc1cc(-c2ccccc2)[nH]n1)c1ccc(Cl)cc1`: the growth in the test on HT29 colon is 67.2%; in the test on SNB-19 CNS, 65.2%; with U251 CNS it was 70.2%; with PC-3 prostate, 75.9%; in the test on SK-MEL-5 melanoma it was 87.6%; in the test on UACC-62 melanoma, 79.7%. Also, the results for the growth with LOX IMVI melanoma and with SK-MEL-28 melanoma were 89.5% and 117%, respectively.

`CC(=O)OC(OC(C)=O)C1CCCO1` (configuration not stated): the growth is 106% in the test on HT29 colon; 90.2% in the test on SNB-75 CNS; 109% with SNB-19 CNS; 105% in the test on U251 CNS; 95.5% in the test with PC-3 prostate; 104% with SK-MEL-5 melanoma. Moreover, the figures for the growth with UACC-62 melanoma, with LOX IMVI melanoma and with SK-MEL-28 melanoma were 95.2%, 89.7% and 97%, respectively.

`Cc1cc(/C=C/c2ccc3cc(N(C)C)ccc3[n+]2C)c(C)n1-c1ccccc1`: the growth in the test on HT29 colon is 4.1% (active); in the test on SNB-75 CNS, -1.13% (active); in the test with SNB-19 CNS, 9.5% (active); in the test on U251 CNS, -11.9% (active); in the test on PC-3 prostate, -7.89% (active); in the test with SK-MEL-5 melanoma, -96.8% (active). In addition, the growth in the test with LOX IMVI melanoma was -38% (active); with SK-MEL-28 melanoma, -63.9% (active).

`CCOC(=O)c1[nH]c(C)c(C(=O)O)c1C`: the growth in the test with HT29 colon was 105%; with SNB-19 CNS it was 109%; in the test on U251 CNS, 107%; in the test on PC-3 prostate, 88.9%; in the test with SK-MEL-5 melanoma, 108%; in the test on UACC-62 melanoma, 107%. For the same molecule, the growth in the test on LOX IMVI melanoma is 106%.

Consider `CC(=O)c1c[nH]c2ccccc12`, for which the growth in the test with HT29 colon is 118%; in the test with SNB-75 CNS, 88.1%; in the test on SNB-19 CNS it was 105%; in the test with U251 CNS, 95.7%; with PC-3 prostate, 86.1%; with SK-MEL-5 melanoma it was 103%. The growth in the test on UACC-62 melanoma was 97.5%; in the test on LOX IMVI melanoma it was 102%; with SK-MEL-28 melanoma it was 103%.

Take `CCCCCC(C)(CC(=O)O)CC(=O)O`: the growth was 105% with HT29 colon; 97.4% in the test with SNB-75 CNS; 116% in the test on SNB-19 CNS; 102% in the test with U251 CNS; 99.6% with PC-3 prostate; 101% in the test on SK-MEL-5 melanoma. The growth in the test with UACC-62 melanoma was 119%; in the test with SK-MEL-28 melanoma, 108%.
